The text below walks through data of PubChem BioAssay (EPA / NIEHS).

SMILES strings stand for the structures. Inconclusive results are not listed. Calls of active or inactive are those of the source. Rule for the calls: active = hit-call score of the fitted dose curve at least 0.9, where 1 is the maximum; inconclusive = response in the unintended direction; inactive = score below 0.9.

Read-out in this assay: glucuronosyltransferase (UGT1A1), UGT1A1 (gene 54658)
Nature of the assay: CLD_UGT1A1_48hr: CellzDirect (CLD) Gene Expression Assay for glucuronosyltransferase (UGT1A1) at 48 hours (AID 2283709).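 Note: actives increase expression relative to DMSO so potency refers to induction.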 The gist of the method: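 Human primary hepatocytes dosed daily for two days (0.2% DMSO vehicle), harvested at 48 h. UGT1A1 mRNA induction measured by quantitative nuclease protection assay with chemiluminescence; gain of signal versus DMSO; cytotoxicity flagged from morphology.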
As to `COC(=O)c1ccccc1S(=O)(=O)NC(=O)Nc1nc(C)nc(OC)n1`, the call was inactive.

Consider `CCOC1Oc2ccc(OS(C)(=O)=O)cc2C1(C)C` (centres undefined), for which the outcome was inactive.

With `Clc1ccccc1-c1nnc(-c2ccccc2Cl)nn1`, the result was inactive.

With `Oc1ccc(Cl)cc1Cc1ccccc1`, the compound was classed as inactive.

As to `O=[N+]([O-])/N=C1\NCCN1Cc1ccc(Cl)nc1`, the result was inactive.

For `COC(=O)c1ccccc1CS(=O)(=O)NC(=O)Nc1nc(OC)cc(OC)n1`, the compound was classed as inactive.

As to `COC(=O)c1ccccc1S(=O)(=O)NC(=O)N(C)c1nc(C)nc(OC)n1`, the compound was classed as inactive.

On to `CCN(CC)C(=O)SCc1ccc(Cl)cc1`, for which the AC50 is 20 µM (active).

With `CC(C)N(C(=O)COc1nnc(C(F)(F)F)s1)c1ccc(F)cc1`, the compound was classed as inactive.

On to `O=[N+]([O-])c1c(Cl)c(Cl)c(Cl)c(Cl)c1Cl`, for which the result was inactive.

Take `CC(C)(C)C(O)/C(=C\c1ccc(Cl)cc1Cl)n1cncn1` (centres undefined): the result was inactive.

In the case of `CNC(=O)Oc1cccc(N=CN(C)C)c1`, the compound was classed as inactive.

As to `O=S(=O)(O)C(F)(F)C(F)(F)C(F)(F)C(F)(F)C(F)(F)C(F)(F)C(F)(F)C(F)(F)F`, the compound was called inactive.

As for `O=C(NC(=O)c1c(F)cccc1F)Nc1ccc(OC(F)(F)C(F)OC(F)(F)F)c(Cl)c1` (centres undefined), the compound was called inactive.

For the compound `CCC(C)Nc1c([N+](=O)[O-])cc(C(C)(C)C)cc1[N+](=O)[O-]` (centres undefined), the AC50 was 2.8 µM (active).

For the compound `CC(C)OC(=O)Nc1cccc(Cl)c1`, the AC50 was 12.8 µM (active).

In the case of `CCCN(CCC)c1c([N+](=O)[O-])cc(C(F)(F)F)cc1[N+](=O)[O-]`, the AC50 was 3.27 µM (active).

For the compound `OCCOc1ccccc1`, the compound was called inactive.

Take `O=S1OCC2C(CO1)C1(Cl)C(Cl)=C(Cl)C2(Cl)C1(Cl)Cl` (centres undefined): the outcome was inactive.

Usually AC50 stands for the midpoint of the concentration-response curve, whichever way the signal moves.
